# Test results taken from PubChem BioAssay AID488969 (Vanderbilt High Throughput Screening Facility, 2010).
# In all, about 110,000 compounds were measured (“z-score”: median about -0.1, highest 2% from about 2 on). For the sample, the highest values were picked, then their nearest neighbours and some compounds at random. The source made the active and inactive calls.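 The calls were made as follows: active = z-score in the third read window above 3 or below -3; inactive = the rest.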
# Target: Metabotropic glutamate receptor 8 (Rattus norvegicus) (UniProt P70579)
# Sequence (P70579 whole entry, looked up): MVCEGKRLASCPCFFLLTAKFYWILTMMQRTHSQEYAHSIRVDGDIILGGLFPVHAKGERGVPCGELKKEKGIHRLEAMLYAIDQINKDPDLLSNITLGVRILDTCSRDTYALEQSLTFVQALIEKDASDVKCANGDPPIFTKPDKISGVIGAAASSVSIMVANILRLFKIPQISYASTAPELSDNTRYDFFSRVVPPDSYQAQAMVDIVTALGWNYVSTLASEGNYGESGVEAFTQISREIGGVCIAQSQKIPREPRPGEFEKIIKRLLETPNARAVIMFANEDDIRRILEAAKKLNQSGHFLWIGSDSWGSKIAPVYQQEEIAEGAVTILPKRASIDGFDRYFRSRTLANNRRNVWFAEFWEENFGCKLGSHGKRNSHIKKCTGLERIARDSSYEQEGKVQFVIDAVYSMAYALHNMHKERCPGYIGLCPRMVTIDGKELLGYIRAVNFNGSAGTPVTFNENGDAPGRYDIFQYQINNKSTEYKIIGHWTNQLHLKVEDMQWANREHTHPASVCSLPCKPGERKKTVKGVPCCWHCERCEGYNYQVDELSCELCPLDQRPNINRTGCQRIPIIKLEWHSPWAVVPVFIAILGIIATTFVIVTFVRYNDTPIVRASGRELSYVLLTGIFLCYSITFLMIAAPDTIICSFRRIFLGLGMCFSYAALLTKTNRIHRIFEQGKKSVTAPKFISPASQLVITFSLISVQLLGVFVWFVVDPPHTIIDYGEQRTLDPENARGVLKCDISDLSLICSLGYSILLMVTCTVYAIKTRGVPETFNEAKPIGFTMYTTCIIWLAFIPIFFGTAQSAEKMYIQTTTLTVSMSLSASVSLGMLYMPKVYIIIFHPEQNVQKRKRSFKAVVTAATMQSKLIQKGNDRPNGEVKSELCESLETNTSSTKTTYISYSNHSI
# Assay: mGluR8 Gi/Go-coupled signaling modulation – cell-based, rat, thallium flux, HTS, primary screen (AID 488969)
# Details: HEK293 rat mGluR8, GIRK (G protein-gated inwardly rectifying potassium channel) thallium flux, FluoZin2; at 10 µM; stronger effect = higher value; submaximal glutamate (EC20) added with thallium
row,Structure (SMILES),z-score
1,O=C(NC(=S)Nc1ccc(N2CCOCC2)cc1)c1ccco1,3.46 (active)
2,CCOC(=O)N1CCC(NCCNC(=O)c2ccccc2)CC1,0.292
3,CCOc1ccc(N2C(=O)CC(SC(=NC)Nc3cccc(F)c3)C2=O)cc1 (configuration not stated),-0.588
4,CCC(C)NC(=O)C1CCN(c2nc(OC)nc(OC)n2)CC1 (configuration not stated),0.12
5,Cc1cc(C(=O)N2CCN(C(c3ccccc3)c3ccccc3)CC2)no1,-0.079
6,O=C(N/N=C/C=C/c1ccc2c(c1)OCO2)c1ccc([N+](=O)[O-])cc1,0.0517
7,CC1CCCCC1NC(=S)NC(=O)c1ccccc1Br (configuration not stated),0.799
8,COc1ccc(C(C(=O)OCCN(C)C)c2ccccc2)cc1 (configuration not stated),0.325
9,S=C(Nc1ccc(Cl)cc1Cl)N1CCOCC1,-0.325
10,Cc1ccc(C)c(OCC(=O)N/N=C/c2c(C)nn(-c3ccccc3)c2Cl)c1C,-0.185
11,CCCCOc1ccc(Br)cc1/C(C)=N/NC1=NCCN1,1.54
12,Cc1occc1C(=O)N=Nc1c(O)[nH]c2ccc(Br)cc12,-0.135
13,CCn1cnc2cc(NCc3nc4ccccc4n3Cc3ccccc3)ccc21,-0.34
14,N=c1n(CCN2CCCCC2)c2ccccc2n1CC(O)c1cccc(Br)c1 (configuration not stated),0.566
15,CCCCNC(=S)NNC(=O)c1csc(C(C)C)c1,0.133
16,CSc1nc2cc(Cl)ccc2s1,-0.233
17,CCOc1ccc(CNC(=O)C2CCCN(S(C)(=O)=O)C2)cc1OC (configuration not stated),0.258
18,S=C(Nc1ccc(OCc2ccccc2)cc1)Nc1cccc(Cl)c1Cl,0.844
19,CC(C)Cc1cc(C(=O)Nc2sc3c(c2C#N)CCC3)no1,1.32
20,COCC(C)n1c(SCC(=O)NC(=O)Nc2ccc3c(c2)OCCO3)nc2ccccc2c1=O (configuration not stated),-1.25
21,Cc1ccc2cccc(NC(=S)NC(=O)c3ccn(C)n3)c2n1,6.02 (active)
22,N=C1CCCN1CC(=O)c1ccc(Cl)cc1,0.073
23,Cc1ccc2c(c1)N(Cc1ccncc1)C(=O)C(C)O2 (configuration not stated),0.33
24,C=C(C)C1CC=C(C)/C(=N\NC(=S)Nc2ccc(C)cc2)C1 (configuration not stated),0.799

row,Structure (SMILES),z-score
1,COc1ccc(Cc2nnc(N)s2)cc1,-0.0129
2,O=C(NC(=S)Nc1ccccc1N1CCOCC1)c1cccs1,4.28 (active)
3,CN(C)CCn1c(NC(=O)c2ccc(Cl)cc2)nc2ccccc21,0.381
4,O=C(CC(=O)c1ccccc1O)c1cccc(F)c1,3.63 (active)
5,Clc1ccc(CSc2nc3ccncc3[nH]2)cc1,0.673
6,Cc1cc([N+](=O)[O-])cc(C)c1OCC(=O)N/N=C/c1ccc(OC(=O)c2ccccc2)cc1,-0.0495
7,CCn1c(-c2cc(C3CC3)nc3ccccc23)n[nH]c1=S,-0.258
8,O=C(N/N=C/c1ccc[nH]1)c1cccc([N+](=O)[O-])c1,-0.104
9,C/C(N)=C(/C#N)C(=O)CSc1nc2ccccc2c(=O)n1-c1ccc(C)c(Cl)c1,-0.275
10,CCc1ccccc1NC(=S)NCc1ccc2c(c1)OCO2,-0.0875
11,NS(=O)(=O)c1ccc(NC(=S)NC(=O)c2ccco2)cc1,-0.0865
12,S=c1nc(-c2ccccc2)n(Cc2ccco2)c2c1CCCC2,2.16
13,Nc1ccccc1C(=O)NNc1ncc(C(F)(F)F)cc1Cl,0.251
14,CSc1nnc(CSc2cc(C)nc(N(C)C)n2)o1,-0.325
15,O=c1c(CN2CCN(Cc3ccccc3)CC2)coc2ccc(Cl)cc12,-0.714
16,CC12CCC(C(=O)N(CC(O)CN3CCCCC3)C1=O)C2(C)C (configuration not stated),0.169
17,O=C(COc1ccccc1)Nc1nc(-c2cccs2)cs1,2.15
18,Cc1cc(C)nc(NS(=O)(=O)c2ccc(NC(=O)CCC3COc4ccccc4O3)cc2)n1 (configuration not stated),-0.4
19,CCOc1ccc(OCC(=O)Nc2ccc(OC)cc2)cc1,-0.476
20,Cc1ccc(C)n1-c1ccc(C(=O)O)cc1,-1.12
21,CC(C)(C)c1ccc(CN2C3=NCCCN3c3ccccc32)cc1,4.19 (active)
22,CC(C)Oc1ccc(OCCCN2CCCCCC2)cc1,-0.0757
23,Cc1ccc(C2CC2C(=O)NNC(=S)Nc2cccc(C)c2)cc1 (configuration not stated),3.29 (active)
24,O=C(O)CCn1c(SCc2ccccc2)nc2ccccc21,-0.0963

row,Structure (SMILES),z-score
1,COC(=O)c1cc(OC)c(OC)cc1NC(=O)Nc1ccc(OC)cc1OC,3.48 (active)
2,CC(=O)Nc1ccc(NC(=S)Nc2ccccc2)cc1,-0.0688
3,COc1ccc(NC2=Nc3cccc4cccc2c34)cc1OC,4.9 (active)
4,O=c1c2c(nc3cc(-c4cccc(Cl)c4)[nH]n13)CCC2,0.391
5,Cc1ccc(C)c(/C=N/NC(=S)NCCc2ccccc2)c1,1.17
6,COc1ccccc1N1C(N)=NC(N)=NC1(C)C,-0.0746
7,Cc1cc(N2CCN(Cc3ccccc3)CC2)n2nc(C)c(-c3ccccc3)c2n1,0.0393
8,Cn1nnnc1SCC(=O)N(C1CCCCC1)C1CCCCC1,2.45
9,O=C(CCC1CCCC1)N1CCN(C(=O)c2ccco2)CC1,2.43
10,COc1ccc(-c2noc(CSc3nnc(Cc4ccccc4)n3-c3ccc(Cl)cc3)n2)cc1,0.663
11,CC(/C=N/n1c(-c2ccc(C)cc2)n[nH]c1=S)=C\c1ccco1,0.323
12,CC(/C=N/n1c(-c2ccco2)n[nH]c1=S)=C\c1ccccc1,5.91 (active)
13,CC(C)CNC(=S)NNC(=O)c1csc2c1CCCC2,-0.116
14,Cc1ccc2c(Cl)cc(Cl)c(OCC(=O)Nc3cccc(S(=O)(=O)N(C)C)c3)c2n1,0.415
15,O=C1N=C(N2CCOCC2)S/C1=C\c1ccc(-c2ccccc2Cl)o1,-0.0639
16,Cc1ccc2cccc(S(=O)(=O)Nc3c(C)n(C)n(-c4ccccc4)c3=O)c2n1,-0.0715
17,Cc1c(C(=O)OC(C)C)sc(NC(=O)C2CCCO2)c1C(=O)OC(C)C (configuration not stated),-0.0386
18,O=C1NC(=Nc2cccc(Cl)c2)SC1Cc1cccc(Cl)c1Cl (configuration not stated),-0.324
19,COc1ccccc1OCc1ccc(C(=O)Nc2ccccc2F)cc1,-0.156
20,C/C=C/c1ccc(OCCCNCC(C)O)c(OC)c1 (configuration not stated),1.74
21,CCOC(=O)c1cc2sccc2n1CC(=O)N1CCCC1,-0.278
22,COc1ccccc1/C=C/C=N\N1CCN(Cc2ccccc2Cl)CC1,5.52 (active)
23,C=CCn1c(=N)n(CC(=O)c2ccc(Br)s2)c2ccccc21,-1.22
24,O=C(CN1C(=O)c2cccc3cccc1c23)NCc1ccc2c(c1)OCO2,-0.178
